USP1 inh – USP1/UAF1 (human) deubiquitinase inhibition | O94782 | recombinant USP1/UAF1, Ub-Rhodamine cleavage fluorescence | Potency, µM (top dose mostly 57.1 µM), for inactives: top-dose activity change, negative = inhibition, usual class: inhibitors | actives 0.23% (n = 390,000) | AID 743255; also: % is scaled to controls: 0 for no effect and ±100 for the full control effect; nearly all actives have a fitted effect of over 60% in size
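USP1/UAF1 complex at 1 nM was preincubated with compound for 15 min at room temperature, then Ub-Rho substrate (150nM final) was added. Fluorescence (480/540 nm) was read kinetically, 6 reads every 60 seconds.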
EPAC1 ag – agonists of human EPAC1 | O95398 | actives 0.073% (n = 360,000) | EPAC1 agonist qHTS, biochemical assay; response scale: 100% = response to 6.5 mM cAMP | AID 720707 | Potency, µM (series often up to 154 µM), without a hit: at the top dose activation, actives largely listed as activators; also: nearly all actives have a fitted effect of over 60% in size
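Fluorescent GDP-exchange assay: 100 nM EPAC1 with 250 nM Rap1B preloaded with BODIPY-GDP and 50 uM GDP; compounds tested as concentration series, 5 min at room temperature, then read every 5 min for 30 min (ex 480/em 540 nm); normalized to 6.5 mM cAMP.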
EPAC1 antagonist – blocks human EPAC1 exchange factor; Potency, µM (doses to about 115 µM), for the others: at the top dose activity change, negative = inhibition, most hits filed as inhibitors; O95398; actives 0.14% (n = 360,000); EPAC1 GEF assay, Rap1b-BODIPY-GDP exchange fluorescence;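 also: plate controls were vehicle for no effect and positive control for full effect; nearly all actives have a fitted effect of over 50% in size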
EPAC2 antag – blocks human EPAC2 exchange factor. AID 720708. EPAC2 GEF exchange of Rap1B-BODIPY-GDP, fluorescence. actives 0.18% (n = 360,000). Potency, µM (series often up to 114 µM), for the others: at the top dose activity, negative = inhibition, hits mostly inhibitors; also: % is scaled to controls: 0 for no effect and ±100 for the full control effect; nearly all actives have a fitted effect of over 45% in size
Target sequence (Q8WZA2 whole entry, looked up): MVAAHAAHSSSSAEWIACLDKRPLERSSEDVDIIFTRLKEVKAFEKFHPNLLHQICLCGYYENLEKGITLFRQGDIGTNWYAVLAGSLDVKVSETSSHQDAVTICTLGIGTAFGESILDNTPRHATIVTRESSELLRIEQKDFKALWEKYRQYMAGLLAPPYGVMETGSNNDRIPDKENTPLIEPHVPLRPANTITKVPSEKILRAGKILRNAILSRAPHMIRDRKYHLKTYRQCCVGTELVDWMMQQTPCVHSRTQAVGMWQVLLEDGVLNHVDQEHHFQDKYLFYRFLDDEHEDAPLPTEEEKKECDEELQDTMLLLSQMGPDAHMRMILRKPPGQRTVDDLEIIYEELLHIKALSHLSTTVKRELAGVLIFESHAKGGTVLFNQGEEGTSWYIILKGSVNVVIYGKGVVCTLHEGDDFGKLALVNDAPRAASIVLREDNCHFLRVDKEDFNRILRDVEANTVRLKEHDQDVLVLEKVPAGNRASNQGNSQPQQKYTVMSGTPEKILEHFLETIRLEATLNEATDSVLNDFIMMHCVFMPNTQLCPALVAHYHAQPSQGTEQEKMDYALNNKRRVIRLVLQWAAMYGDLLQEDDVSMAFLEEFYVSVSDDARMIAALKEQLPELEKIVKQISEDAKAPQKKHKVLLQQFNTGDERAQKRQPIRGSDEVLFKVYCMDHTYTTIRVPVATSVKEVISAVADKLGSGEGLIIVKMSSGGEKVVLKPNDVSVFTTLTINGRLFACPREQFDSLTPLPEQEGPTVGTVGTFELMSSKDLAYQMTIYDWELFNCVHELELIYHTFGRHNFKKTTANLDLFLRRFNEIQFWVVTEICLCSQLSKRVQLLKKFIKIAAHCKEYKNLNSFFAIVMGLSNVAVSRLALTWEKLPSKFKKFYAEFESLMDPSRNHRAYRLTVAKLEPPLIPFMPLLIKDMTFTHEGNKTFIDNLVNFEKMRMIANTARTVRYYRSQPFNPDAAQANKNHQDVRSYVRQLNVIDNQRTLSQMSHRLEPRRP
EPAC2 ag – activates human EPAC2 exchange factor. Q8WZA2. EPAC2 activation, biochemical qHTS; response scale: 100% = 6.5 mM cAMP response. Potency, µM (highest dose often 154 µM), inactives show top-dose activation, actives largely listed as activators. actives 0.079% (n = 360,000); also: nearly all actives have a fitted effect of over 50% in size
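Readout is BODIPY fluorescence (480 nm excitation, 540 nm emission), which falls as labeled GDP is exchanged off Rap1B. EPAC2 at 100 nM acted on 250 nM RAP1B-BODIPY-GDP with 50 uM GDP present.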
GLP1R cytotox – cytotoxic in the GLP-1 receptor inverse agonist counter-screen; HEK293 cAMP-luciferase reporter cells, luminescence, 24 h; Potency, µM (highest dose often 38.3 µM), inactives show at the highest dose activity change, negative = inhibition, hits mostly inhibitors; actives 0.13% (n = 410,000); AID 624418;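 also: loss of luciferase light is scored as toxicity; % is scaled to controls: 0 for no effect and ±100 for the full control effect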
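Luminescence readout: signal drop marks cytotoxicity. Plated cells grew 12 h at 37 °C, 5% CO2, received 23 nL compound for 24 h, then got luciferase reagent, read after 12 min at RT.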
The depositor's hits bear a star; i = inactive; ? = inconclusive; . = not tested or not shown. This is a sample that favours compounds with a hit; in the whole collection about 0.55% have one here. Calls follow the shape of the dose curve; as a rule, active = well fitted curve in the direction sought with a large enough effect; inconclusive = small, poorly fitted or top-dose-only effect, or another doubt; inactive = no such curve, though single readings can be large; an effect the other way counts as inactive or inconclusive. Potency is read from the fitted curve at half-maximal effect.

SMILES	USP1 inh	EPAC1 ag	EPAC1 antagonist	EPAC2 antag	EPAC2 ag	GLP1R cytotox
CCOC(=O)c1[nH]c(C)c(C(=O)NC(C)(C)C)c1C	-26%	0%	-13%	12%	6.3µM*	-2%
Nc1ccc(N(CCO)CCO)cc1	8.9µM*	16%	11%	16%	9%	14%
Cc1cc(Cl)ccc1NC(=S)Nc1ccccn1	-22%	-1%	-4%	1%	0%	?
CC1CC1c1ccc(/C=C(\C#N)C(=O)Nc2cc(Cl)ccc2Cl)o1 (centres undefined)	?	89µM*	77%	21%	3%	32%
CCOc1ccc(/C=C2\SC(=S)NC2=O)cc1OC	-24%	5%	?	13µM*	3%	?
C=CCN(CC=C)C(=S)NC(=O)c1ccc(-c2ccccc2)cc1	-19%	8%	-8%	-11%	-6%	?
CC(C)Nc1ccc(-c2nc(-c3ccco3)no2)cc1[N+](=O)[O-]	-23%	.	.	.	.	3%
COc1ccc(CNC(=O)CC(c2ccc(OC)cc2)N2Cc3ccccc3C2=O)cc1 (centres undefined)	-5%	.	.	.	.	-4%
Cc1[nH]n(-c2ncc(-c3ccc(Cl)cc3)s2)c(=O)c1C(c1ccc(Cl)cc1)C(C#N)C#N (centres undefined)	-13%	0%	40µM*	-15%	1%	-23%
CCCCCc1c2c(cc(O)c1C(=O)O)OC(=O)c1cc(C(=O)CCCC)c(OC)cc1O2	-24%	-32%	50µM*	?	4%	-11%
CCOC(=O)c1cc(-c2ccc(OC)cc2)n(CCC(=O)NCc2ccc(OC)cc2)c1C	-22%	.	.	.	.	-9%
O=C(O)c1ccc2c(c1)C(=O)N(C(Cc1ccccc1)C(=O)O)C2=O (centres undefined)	-9%	0%	3%	2%	-4%	-12%
CC(C)C[C@H]1COCCS(=O)(=O)N1Cc1cccc(C(F)(F)F)c1	-37%	-32%	-23%	14µM*	-9%	-26%
CCc1ccc(NC(=O)C(=O)NCCc2csc(-c3cccc(F)c3)n2)cc1	-31%	.	.	.	.	3%
CCc1nc2c(OCc3ccc(C(F)(F)F)cc3)cccn2c1N(C)C(=O)c1ccc(C)cc1	.	-31%	-21%	16µM*	-6%	-13%
CC(=O)Nc1scc(-c2ccccc2)[n+]1-c1ccc(C)cc1	-16%	2%	-5%	32µM*	3%	-8%
COc1cccc(N=C2NC(=O)/C(=C/c3cc([N+](=O)[O-])ccc3O)S2)c1	0%	6%	-12%	?	5%	3%
CN(Cc1ccccc1)C(=O)c1ccc2c(c1)N(Cc1ccc(Cl)cc1)C(=O)c1ccccc1S2=O (centres undefined)	-21%	.	.	.	.	-11%
Cc1ccc(Nc2c([N+](=O)[O-])ccc3nonc23)c(C)c1	-22%	-10%	-16%	-1%	4%	-2%
O=c1[nH]c(Nc2ccccc2Cl)cc2ccccc12	14µM*	-2%	7%	7%	2%	6%
COc1ccc(N(C(=O)c2ccco2)S(=O)(=O)c2cc(OC)ccc2OC)cc1	-14%	6%	-1%	-11%	10µM*	4%
CCOC(=O)c1scc(-c2ccc(C)cc2)c1S(=O)(=O)N1CCN(c2ccccc2F)CC1	-10%	.	.	.	.	34%
O=C1c2ccccc2C(=O)c2c1cccc2N(CCO)CCO	-33%	3%	-21%	-10%	2%	-34%
O=C(NCCS(=O)(=O)N1CCN(c2cccc(Cl)c2)CC1)c1ccc2c(c1)OCO2	-12%	35µM*	-4%	-9%	-4%	-24%
